Source: PubChem BioAssay (Tox21)
Values without a mark were called inactive. Records with an inconclusive call do not appear. Entries that show only a call come without a potency. Active and inactive are the calls of the source. Unless noted, the call rests on the fitted dose curve; in most records, active means well fitted curve in the direction sought with a large enough effect in the repeat runs; inconclusive means weak or mixed curves; inactive means no such curve, though single readings can be large; an effect the other way counts as inactive or inconclusive.

Assays:
[1] = qHTS assay to identify small molecule antagonists of the estrogen related receptor (ERR) signaling pathway from Tox21 library - cell viability counter screen (AID 1224834); further: potency means the concentration at half of the fitted maximal effect; nearly all actives have a fitted effect of over 30% in size
Procedure, shortened: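 ERR reporter cells were plated 6 h before compound addition, then exposed to test compounds in DMSO for 17.5 h at 37 C. Viability was read as CellTiter-Fluor fluorescence after a 30-minute incubation at 37 C.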

[2] = qHTS assay to identify small molecule agonists of the constitutive androstane receptor (CAR) signaling pathway - cell viability counter screen (AID 1224836); further: nearly all actives have a fitted effect of over 45% in size; further: potency means the concentration at half of the fitted maximal effect
Procedure, shortened: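 Double-stable HepG2 hepatoma cells (hCAR plus CYP2B6-2.2kb) are treated for 23 h at 37 C with test compounds in 15-point concentration series. PK11195 at 0.75 uM final is co-added. Cell viability is quantified by CellTiter-Fluor.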

[3] = biological target: Nuclear receptor subfamily 1 group I member 3 (Homo sapiens) (UniProt Q14994); test: qHTS assay to identify small molecule antagonists of the constitutive androstane receptor (CAR) signaling pathway (AID 1224838); further: nearly all actives have a fitted effect of over 40% in size; further: potency means the concentration at half of the fitted maximal effect
Procedure, shortened: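 HepG2 cells stably co-transfected with hCAR and a CYP2B6-2.2kb luciferase reporter were seeded 4 h before compound addition at 15 concentrations. Cells were stimulated with 50 nM CITCO (final) for 24 h at 37 C; luciferase luminescence was then read.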

[4] = biological target: Nuclear receptor subfamily 1 group I member 3 (Homo sapiens) (UniProt Q14994); test: qHTS assay to identify small molecule agonists of the constitutive androstane receptor (CAR) signaling pathway (AID 1224839); further: nearly all actives have a fitted effect of over 15% in size; further: potency means the concentration at half of the fitted maximal effect;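 on activation: HepG2 cells stably carrying human CAR and a CYP2B6 luciferase reporter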
Procedure, shortened: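 Readout: firefly luciferase luminescence via ONE-Glo. System: HepG2 double-stable for hCAR and CYP2B6-2.2kb. Conditions: 15-point compound titration, PK11195 at 0.75 uM final, 24 h incubation.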

[5] = biological target: Thyrotropin receptor (Homo sapiens) (UniProt P16473); test: qHTS assay to identify small molecule agonists of the thyroid stimulating hormone receptor (TSHR) signaling pathway (AID 1224843; calls by dose curve; further: nearly all actives have a fitted effect of over 45% in size)
Procedure, shortened: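 TSHR-expressing HEK293 cells (800 per well) were exposed to compounds for 30 min at room temperature. cAMP was then detected by HTRF competition with cAMP-d2 and anti-cAMP cryptate, read after 1 h at room temperature. Fifteen concentrations, triplicate.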

[6] = qHTS assay to identify small molecule agonists of the hypoxia (HIF-1) signaling pathway - cell viability counter screen (AID 1224844; calls by dose curve; further: nearly all actives have a fitted effect of over 50% in size; further: potency means the concentration at half of the fitted maximal effect)
Procedure, shortened: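 HRE-bla ME-180 cells in medium with 0.5% dialyzed FBS were preincubated 5 hrs at 37C, exposed to compounds for 17 hrs, then viability was read as CellTiter-Glo luminescence after 30 min at room temperature, in the reporter wells.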

[7] = qHTS assay to identify small molecule agonists of the hypoxia (HIF-1) signaling pathway (AID 1224846; active means well fitted activation curve with a large enough effect in the signal ratio in the repeat runs, not every such curve was filed as active; the % refers to the signal ratio)
Procedure, shortened: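 HRE-bla ME-180 cells (beta-lactamase reporter under hypoxia response element) were plated at 2,000 cells/well in medium with 0.5% dialyzed FBS, rested 5 hrs, then given compounds in DMSO for 17 hrs at 37C, 5% CO2. Reporter induction was read with CCF4-AM FRET substrate.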

[8] = qHTS assay to identify small molecule agonists of H2AX - cell viability counter screen (AID 1224847; calls by dose curve; further: nearly all actives have a fitted effect of over 30% in size; further: potency means the concentration at half of the fitted maximal effect)
Procedure, shortened: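 For this counter screen, overnight-attached CHO-K1 cells received test compounds (15 concentrations, 0.76% DMSO final); 3 hr later at 37C, CellTiter-Glo reagent was added and luminescence recorded after 30 min at room temperature.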

[9] = qHTS assay to identify small molecule antagonists of the estrogen related receptor (ERR) signaling pathway from Tox21 library (AID 1224848); further: potency means the concentration at half of the fitted maximal effect; nearly all actives have a fitted effect of over 50% in size
Procedure, shortened: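 Cells: ERR line, 2,000/well; 6 h preincubation 37 C/5% CO2. Cpd in DMSO via pin tool; 18 h, 37 C. ONE-Glo, 30 min RT, luminescence.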

[10] = qHTS assay to identify small molecule agonists of the estrogen related receptor (ERR) signaling pathway from Tox21 library (AID 1224849; calls by dose curve; further: nearly all actives have a fitted effect of over 15% in size); conditions: ERR reporter cell line, ONE-Glo luciferase, 18 h; at 92.4 µM (top of the series) unless noted
Procedure, shortened: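 ERR reporter cell line (NTP) seeded, rested 6 h at 37 C/5% CO2, then pinned with Tox21 compounds in DMSO. After 18 h at 37 C, ONE-Glo luciferase luminescence was read following 30 min at room temperature.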

[11] = qHTS RealTime-Glo MT Cell Viability Assay in HepG2 cells - 24 hour (AID 1224867); further: nearly all actives have a fitted effect of over 50% in size; further: potency means the concentration at half of the fitted maximal effect
Procedure, shortened: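 HepG2 suspension premixed with RealTime-Glo reagents is plated at 600 cells per well and left 5 h at 37 C/5% CO2. Compounds in DMSO then go in, and bioluminescence reflecting viable cell number is recorded over 40 h.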

[12] = A CellTox Green Cytotoxicity Assay to monitor cytotoxicity in HEK293 cells - 0 hour (AID 1224869); further: nearly all actives have a fitted effect of over 50% in size
Procedure, shortened: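 HEK293 cells premixed with CellTox Green dye were seeded at 600 cells/well and left 5 h at 37 C/5% CO2 before pin transfer of 23 nL compound in DMSO. Fluorescence from dye bound to dead-cell DNA was read during 40 h treatment.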

[13] = qHTS RealTime-Glo MT Cell Viability Assay in HepG2 cells - 40 hour (AID 1224870); further: nearly all actives have a fitted effect of over 50% in size; further: potency means the concentration at half of the fitted maximal effect
Procedure, shortened: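 HepG2 cells mixed with RealTime-Glo MT reagents (NanoLuc plus cell-permeant prosubstrate) were seeded at 600 cells/well, incubated 5 h at 37 C/5% CO2, then pinned with compounds in DMSO; nonlytic luminescence tracked viability during 40 h treatment.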

[14] = biological target: Luciferin 4-monooxygenase (Photinus pyralis) (UniProt P08659); test: qHTS assay to identify small molecule inhibitors of firefly luciferase (AID 1224835); further: nearly all actives have a fitted effect of over 25% in size; further: potency means the concentration at half of the fitted maximal effect
Procedure, shortened: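 Quantitative HTS format; KM concentrations of both substrates. Purified P. pyralis FLuc activity quantified from luminescence images.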

[15] = qHTS assay to identify small molecule antagonists of the constitutive androstane receptor (CAR) signaling pathway - cell viability counter screen (AID 1224837); further: nearly all actives have a fitted effect of over 45% in size; further: potency means the concentration at half of the fitted maximal effect
Procedure, shortened: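 HepG2 cells stably expressing hCAR and a CYP2B6-2.2kb reporter were plated and pre-incubated 4 hr at 37 C/5% CO2, then given compounds at 15 concentrations plus 50 nM CITCO (final). After 23 hr, viability was read by CellTiter-Fluor fluorescence.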

[16] = qHTS assay to identify small molecule agonists of H2AX (AID 1224845; active means well fitted activation curve with a large enough effect in the signal ratio in the repeat runs, not every such curve was filed as active; the % refers to the signal ratio)
Procedure, shortened: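 Wild-type CHO-K1 cells plated overnight, then exposed 3 hr at 37C to compounds at 15 concentrations (0.76% DMSO). Lysed, then HTRF anti-pH2AX(S139)-cryptate/anti-H2AX-d2 detection after 24 hr at room temperature; emissions 665 and 620 nm.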

[17] = qHTS assay to identify small molecule antagonists of the estrogen related receptor signaling pathway with the pleiotropic PPARgamma coactivator (PGC) from Tox21 10K library - cell viability counter screen (AID 1224840; active means well fitted cell-killing curve with a large enough effect in the repeat runs, not every such curve was filed as active; further: nearly all actives have a fitted effect of over 40% in size)
Procedure, shortened: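 PGC/ERR cells were seeded at 2,000 cells/well and left 6 hours at 37 C/5% CO2 before pin-tool addition of compounds in DMSO. After 17.5 hours at 37 C, CellTiter-Fluor was added and fluorescence read 30 minutes later.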

[18] = qHTS assay to identify small molecule agonists of the estrogen related receptor signaling pathway with the pleiotropic PPARgamma coactivator (PGC) from Tox21 10K library (AID 1224842); further: nearly all actives have a fitted effect of over 15% in size
Procedure, shortened: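 PGC/ERR reporter cells (NTP line) were seeded 2,000 per well, rested 6 h at 37 C/5% CO2, then pin-dosed with compounds in DMSO for 18 h at 37 C; luciferase read by One-Glo luminescence after 30 min at room temperature.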

[19] = qHTS RealTime-Glo MT Cell Viability Assay in HEK293 cells - 32 hour (AID 1224868); further: nearly all actives have a fitted effect of over 50% in size; further: potency means the concentration at half of the fitted maximal effect
Procedure, shortened: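 Reads taken at 0, 8, 16, 24, 32 and 40 h from the same wells. HEK293 cells (600/well) carried RealTime-Glo reagents from seeding, with compound added after a 5 h settle at 37 C.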

[20] = qHTS assay to identify small molecule antagonists of the estrogen related receptor signaling pathway with the pleiotropic PPARgamma coactivator (PGC) from Tox21 10K library (AID 1224841; call rule not given here; further: potency means the concentration at half of the fitted maximal effect)
Procedure, shortened: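 PGC/ERR reporter cells were seeded at 2,000 cells/well and held 6 hours at 37 C/5% CO2 before pin-tool addition of compounds in DMSO. After 18 hours at 37 C, One-Glo was added and luminescence read after 30 minutes at room temperature.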

Sequence of Nuclear receptor subfamily 1 group I member 3 (Homo sapiens) (Q14994 whole entry, looked up): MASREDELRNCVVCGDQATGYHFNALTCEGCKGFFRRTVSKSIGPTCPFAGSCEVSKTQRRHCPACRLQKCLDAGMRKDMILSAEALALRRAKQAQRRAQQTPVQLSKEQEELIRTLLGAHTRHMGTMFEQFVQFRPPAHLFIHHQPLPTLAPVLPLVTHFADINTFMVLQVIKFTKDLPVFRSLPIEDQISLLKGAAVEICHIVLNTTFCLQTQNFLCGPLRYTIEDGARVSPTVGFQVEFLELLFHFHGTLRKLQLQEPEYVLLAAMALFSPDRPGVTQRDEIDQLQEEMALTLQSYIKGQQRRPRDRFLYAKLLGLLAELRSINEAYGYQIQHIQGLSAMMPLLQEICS
Sequence of Luciferin 4-monooxygenase (Photinus pyralis) (P08659 whole entry, looked up): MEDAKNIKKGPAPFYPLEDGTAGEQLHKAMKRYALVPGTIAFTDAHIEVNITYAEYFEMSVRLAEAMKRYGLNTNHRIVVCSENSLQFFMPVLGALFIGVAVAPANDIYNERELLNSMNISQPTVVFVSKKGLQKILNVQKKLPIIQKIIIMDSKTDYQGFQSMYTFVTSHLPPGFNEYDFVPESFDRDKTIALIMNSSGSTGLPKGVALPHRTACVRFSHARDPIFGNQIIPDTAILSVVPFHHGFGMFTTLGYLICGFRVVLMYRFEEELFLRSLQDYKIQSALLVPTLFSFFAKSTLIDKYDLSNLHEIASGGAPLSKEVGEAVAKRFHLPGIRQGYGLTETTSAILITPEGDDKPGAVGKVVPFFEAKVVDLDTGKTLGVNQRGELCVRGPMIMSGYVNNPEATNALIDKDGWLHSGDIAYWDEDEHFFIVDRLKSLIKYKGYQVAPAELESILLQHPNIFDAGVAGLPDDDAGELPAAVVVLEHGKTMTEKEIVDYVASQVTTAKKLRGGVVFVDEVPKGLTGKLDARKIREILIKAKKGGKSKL
Sequence of Thyrotropin receptor (Homo sapiens) (P16473 whole entry, looked up): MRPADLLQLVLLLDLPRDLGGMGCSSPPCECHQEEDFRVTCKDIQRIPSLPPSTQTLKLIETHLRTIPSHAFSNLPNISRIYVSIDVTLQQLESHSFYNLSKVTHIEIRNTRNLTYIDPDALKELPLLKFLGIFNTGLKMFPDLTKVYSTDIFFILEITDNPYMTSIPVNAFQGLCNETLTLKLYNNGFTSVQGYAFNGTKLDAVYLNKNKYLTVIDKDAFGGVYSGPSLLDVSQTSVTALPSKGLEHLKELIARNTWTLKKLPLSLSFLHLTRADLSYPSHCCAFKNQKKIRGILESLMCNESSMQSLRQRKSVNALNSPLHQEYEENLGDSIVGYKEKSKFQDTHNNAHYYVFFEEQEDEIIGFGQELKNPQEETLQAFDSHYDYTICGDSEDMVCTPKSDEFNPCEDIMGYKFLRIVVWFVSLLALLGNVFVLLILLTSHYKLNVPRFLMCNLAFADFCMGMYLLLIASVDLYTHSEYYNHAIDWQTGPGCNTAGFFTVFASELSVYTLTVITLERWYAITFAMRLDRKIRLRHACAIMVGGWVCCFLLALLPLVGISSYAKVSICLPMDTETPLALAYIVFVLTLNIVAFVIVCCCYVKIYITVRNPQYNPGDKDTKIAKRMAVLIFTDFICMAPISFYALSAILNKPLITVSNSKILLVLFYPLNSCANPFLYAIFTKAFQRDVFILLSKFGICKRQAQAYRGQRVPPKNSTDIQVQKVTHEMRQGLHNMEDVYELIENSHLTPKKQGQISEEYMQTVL

Structure (SMILES)	Potency [1]	Potency [2]	Potency [3]	Potency [4]	Potency [5]	Potency [6]	outcome [7]	Potency [8]	Potency [9]	activity change, positive = activation [10]	Potency [11]	Potency [12]	Potency [13]	Potency [14]	Potency [15]	Potency [16]	Potency [17]	Potency [18]	Potency [19]	Potency [20]
COCCOC	1.04 µM (active)	1.64 µM (active)	9.24 µM (active)	inactive	inactive	4.67 µM (active)	inactive	inactive	1.46 µM (active)	-69.9%	inactive	inactive	inactive							
C/C=C/C=C/CCCCCCCO		inactive			inactive	inactive	inactive	inactive			inactive	inactive	inactive	inactive	inactive	inactive				
CCC(=O)Oc1ccc(/C(CC)=C(\CC)c2ccc(OC(=O)CC)cc2)cc1		inactive			inactive			inactive		-47.8%	inactive	inactive	inactive	inactive	inactive	inactive	inactive	inactive	17.4 µM (active)	
CC1=NN(c2ccc(C(=O)O)cc2)C(=O)C1		inactive	inactive			inactive	inactive	inactive			inactive	inactive	inactive	inactive	inactive		inactive		inactive	
CC[C@H](NC(=O)c1cc(F)ccc1NS(=O)(=O)c1cccc2cccnc12)c1ccccc1		inactive			inactive			inactive		-48.4%	52 µM (active)		52 µM (active)	inactive	inactive	inactive		inactive	inactive	
CO[C@@]12[C@H](COC(N)=O)C3=C(C(=O)C(C)=C(N)C3=O)N1C[C@@H]1N[C@@H]12		9.44 µM (active)	0.75 µM (active)	inactive		9.52 µM (active)		inactive	8.41 µM (active)	-55.2% [at 42.5 µM]	6.01 µM (active)	inactive	5.35 µM (active)	inactive	9.44 µM (active)			inactive	0.848 µM (active)	23.7 µM (active)
CCCOC(=O)c1ccc(N)cc1		inactive			inactive	inactive	inactive	inactive		-13.8% [at 42.5 µM]	inactive	inactive	inactive	inactive	inactive	inactive	inactive	inactive	inactive	inactive
Cc1cc(O)c2c(O)c3c(O)cccc3cc2c1		inactive	inactive	29.8 µM (active)	inactive	inactive	inactive	inactive		-25.3% [at 42.5 µM]	inactive	inactive	inactive	inactive	inactive	inactive	inactive	inactive	inactive	
Cc1ccc(S(=O)(=O)NC2CCCCC2)cc1		inactive	inactive	inactive	inactive	inactive				-34.7%	inactive	inactive	inactive	inactive	inactive	inactive		inactive		inactive
COc1ccc([C@@H]2Sc3ccccc3NC(=O)[C@@H]2O)cc1		inactive		inactive	inactive	inactive	inactive	inactive		-18.7% [at 42.5 µM]	inactive		inactive	inactive	inactive	inactive		inactive		
NC(=O)N(O)[C@@H]1COc2cc(OCc3ccccc3)ccc21		inactive	inactive	0.193 µM (active)	inactive	inactive	inactive	inactive			inactive	inactive	inactive	1.12 µM (active)	inactive	inactive				
CC1C2CC(CC2C2CCCC(O)C2)C1(C)C (stereo not given)		inactive						89.8 µM (active)			inactive		inactive	inactive	inactive				inactive	
